{"source": "the supplement of paper PMC7366291", "note": "Counter-ions that a name gives are not always drawn. ± gives the standard deviation of the averaged measurements."}
{"test_system": "Danio rerio Tg(wt1b:EGFP) embryo, pronephros", "test": "pronephric angle neck segment to proximal convoluted tubule (mean of left and right), fold change vs DMSO control; higher = larger pronephric angle", "details": "25 µM; exposure: 24-48 hpf", "method_in_brief": "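Each feature value is a fold change relative to the mean of same-day DMSO-treated embryos. Embryos of the Tg(wt1b:EGFP) zebrafish line, dechorionated, received 25 μM compound in 0.5% DMSO from 24 to 48 hpf at 28.5°C, in HEPES-buffered E3 with 0.003% PTU. Distances and angles were computed by a Fiji macro from 16 manually set reference points on maximum projections of dorsal pronephros images, and values beyond 2 SD of the feature mean were removed.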"}
{"smiles": "CCN1CCN(C(=O)N[C@@H](C(=O)N[C@@H]2C(=O)N3C(C(=O)O)=C(CSc4nnnn4C)CS[C@H]23)c2ccc(O)cc2)C(=O)C1=O", "note": "[Cefoperazone dihydrate]", "pronephric angle neck segment": "1.046 ± 0.0064"}
{"smiles": "CN(C)/N=N/c1[nH]cnc1C(N)=O", "note": "[Dacarbazine]", "pronephric angle neck segment": "0.997 ± 0.06"}
{"smiles": "Cn1c(=O)c2c(ncn2CC(=O)O)n(C)c1=O", "note": "[Acefylline]", "pronephric angle neck segment": "1.02 ± 0.035"}
{"smiles": "CC(=O)N(CC(O)CO)c1c(I)c(C(=O)NCC(O)CO)c(I)c(C(=O)NCC(O)CO)c1I", "note": "(centres undefined) [Iohexol]", "pronephric angle neck segment": "0.962 ± 0.069"}
{"smiles": "O=c1[nH]c(=O)n(C2CCCO2)cc1F", "note": "(centres undefined) [Tegafur]", "pronephric angle neck segment": "0.991 ± 0.041"}
{"smiles": "COCC1=C(C(=O)OC(C)OC(=O)OC(C)C)N2C(=O)[C@@H](NC(=O)/C(=N\\OC)c3csc(N)n3)[C@H]2SC1", "note": "(some centres undefined) [Cefpodoxime proxetil]", "pronephric angle neck segment": "1.05 ± 0.054"}
{"smiles": "CC(=O)c1ccc(S(=O)(=O)NC(=O)NC2CCCCC2)cc1", "note": "[Acetohexamide]", "pronephric angle neck segment": "0.9767 ± 0.0092"}
{"smiles": "CCOC(=O)C(C)(C)Oc1ccc(Cl)cc1", "note": "[Clofibrate]", "pronephric angle neck segment": "1.66 ± 0.033"}
{"smiles": "NNc1nncc2ccccc12", "note": "[Hydralazine hydrochloride]", "pronephric angle neck segment": "1.02 ± 0.039"}
{"smiles": "CN[C@H](CC(C)C)C(=O)N[C@H]1C(=O)N[C@@H](CC(N)=O)C(=O)N[C@H]2C(=O)N[C@H]3C(=O)N[C@H](C(=O)N[C@H](C(=O)O)c4cc(O)cc(O)c4-c4cc3ccc4O)[C@H](O)c3ccc(c(Cl)c3)Oc3cc2cc(c3O[C@@H]2O[C@H](CO)[C@@H](O)[C@H](O)[C@H]2O[C@H]2C[C@](C)(N)[C@H](O)[C@H](C)O2)Oc2ccc(cc2Cl)[C@H]1O", "note": "[Vancomycin hydrochloride]", "pronephric angle neck segment": "1.06 ± 0.077"}
{"smiles": "COc1ccc(-c2cc(=S)ss2)cc1", "note": "[Anethole-trithione]", "pronephric angle neck segment": "1.04 ± 0.066"}
{"smiles": "Cc1onc(-c2c(F)cccc2Cl)c1C(=O)N[C@@H]1C(=O)N2[C@@H]1SC(C)(C)[C@@H]2C(=O)O", "note": "[Flucloxacillin sodium]", "pronephric angle neck segment": "0.958 ± 0.025"}
{"smiles": "CCCC1C(=O)N2C(N(C)C)=Nc3ccc(C)cc3N2C1=O", "note": "(centres undefined) [Azapropazone]", "pronephric angle neck segment": "1.018 ± 0.0029"}
{"smiles": "CCC(=O)OCC(=O)[C@@]1(OC(=O)CC)[C@H](C)C[C@H]2[C@H]3[C@H]([C@@H](O)C[C@@]21C)[C@@]1(C)C=CC(=O)C=C1C[C@H]3Cl", "note": "[Alclometasone dipropionate]", "pronephric angle neck segment": "1.0427 ± 2.1e-05"}
{"smiles": "CN(C)[C@@H]1C(O)=C(C(N)=O)C(=O)[C@@]2(O)C(O)=C3C(=O)c4c(O)cccc4[C@@](C)(O)[C@H]3[C@H](O)[C@@H]12", "note": "[Oxytetracycline dihydrate]", "pronephric angle neck segment": "0.9153 ± 0.0078"}
{"smiles": "NC[C@H]1O[C@H](O[C@H]2[C@H](O)[C@@H](O[C@H]3O[C@H](CO)[C@@H](O)[C@H](N)[C@H]3O)[C@H](N)C[C@@H]2N)[C@H](N)C[C@@H]1O", "note": "[Tobramycin]", "pronephric angle neck segment": "1.01 ± 0.011"}
{"smiles": "CC1(C)S[C@@H]2[C@H](NC(=O)[C@H](N)c3ccccc3)C(=O)N2[C@H]1C(=O)O", "note": "[Ampicillin trihydrate]", "pronephric angle neck segment": "1.03 ± 0.025"}
{"smiles": "CN1CCC(OC(c2ccccc2)c2ccccc2)CC1", "note": "[Diphenylpyraline hydrochloride]", "pronephric angle neck segment": "0.963 ± 0.035"}
{"smiles": "C[C@]12CCC(=O)C=C1CC[C@@H]1[C@@H]2[C@@H](O)C[C@@]2(C)[C@H]1CC[C@]2(O)C(=O)CO", "note": "[Hydrocortisone base]", "pronephric angle neck segment": "0.95 ± 0.064"}
{"smiles": "CN(C(=O)C(Cl)Cl)c1ccc(OC(=O)c2ccco2)cc1", "note": "[Diloxanide furoate]", "pronephric angle neck segment": "1.25 ± 0.081"}
{"smiles": "CCC1(c2ccccc2)C(=O)NCNC1=O", "note": "[Primidone]", "pronephric angle neck segment": "1.03 ± 0.025"}
{"smiles": "Cc1nnc(SCC2=C(C(=O)O)N3C(=O)[C@@H](NC(=O)Cn4cnnn4)[C@H]3SC2)s1", "note": "[Cefazolin sodium salt]", "pronephric angle neck segment": "1.03 ± 0.027"}
{"smiles": "CCN(CC)C(C)CN1c2ccccc2Sc2ccccc21", "note": "(centres undefined) [Ethopropazine hydrochloride]", "pronephric angle neck segment": "1 ± 0.029"}
{"smiles": "CN(C)CC/C=C1\\c2ccccc2CSc2ccccc21", "note": "[Dosulepin hydrochloride]", "pronephric angle neck segment": "0.995 ± 0.03"}
{"smiles": "CC(=O)[C@H]1CC[C@H]2[C@@H]3CCC4=CC(=O)CC[C@]4(C)[C@H]3CC[C@]12C", "note": "[Progesterone]", "pronephric angle neck segment": "1.2 ± 0.12"}
{"smiles": "O=C1CN(/N=C/c2ccc([N+](=O)[O-])o2)C(=O)N1", "note": "[Nitrofurantoin]", "pronephric angle neck segment": "0.968 ± 0.015"}
{"smiles": "CC1(C)O[C@@H]2C[C@H]3[C@@H]4C[C@H](F)C5=CC(=O)C=C[C@]5(C)[C@H]4[C@@H](O)C[C@]3(C)[C@]2(C(=O)CO)O1", "note": "[Flunisolide]", "pronephric angle neck segment": "0.92856 ± 0.0002"}
{"smiles": "CN(C)c1nc(N(C)C)nc(N(C)C)n1", "note": "[Altretamine]", "pronephric angle neck segment": "1.06 ± 0.062"}
{"smiles": "Cn1c([N+](=O)[O-])cnc1COC(N)=O", "note": "[Ronidazole]", "pronephric angle neck segment": "1.02 ± 0.016"}
